Shown are actives, neighbours in structure and some others; about 2.2% of the full set was active somewhere.
aSyn rescue: alpha-synuclein toxicity inhibition in yeast | 370,000 tested, 0.14% active | Potency, µM (series often up to 46.1 µM), for inactives: at the highest dose growth rescue (activation), most hits filed as activators | Yeast expressing alpha-synuclein, growth rescue, BacTiter-Glo, 24 h; note: % of control where 0% means no effect; nearly all actives have a fitted effect of over 65% in size
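Rescue of yeast growth: cells expressing toxic alpha-synuclein, induced in galactose at OD600 0.02, incubated with compound 24 h at 30 C. ATP luminescence quantified growth; inhibitors of toxicity appear as activators.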
FUS yeast rescue: FUS proteinopathy suppression in yeast; Potency, µM (highest dose often 76.6 µM), actives largely listed as activators; S. cerevisiae FUS-expressing, growth rescue, OD600, 24 h; AID 1347120; 390,000 tested, 0.24% active;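 note: plate controls were DMSO vehicle for no effect and reference control for full effect; nearly all actives have a fitted effect of over 55% in size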
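Steps: raffinose overnight preculture; dilution to OD 0.005 in 2% galactose minimal medium; compound addition (concentration series); 24hr at 30C, 99% humidity; absorbance read at 600 nm.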
Abeta yeast res: restores growth of yeast expressing A-beta42 peptide; yeast expressing A-beta42, growth rescue, OD600, 48 h; response scale: 0% DMSO, 100% iron-clioquinol control; Potency, µM (highest dose often 46.1 µM), most hits filed as activators; 410,000 tested, 0.063% active; note: nearly all actives have a fitted effect of over 55% in size
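Growth rescue measured by 600 nm absorbance after 48 h yeast culture at 30 C with compound. Values normalized between DMSO and an equimolar ferric chloride plus clioquinol control.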
TDP43 rescue: rescues yeast growth from TDP-43 toxicity. Potency, µM (highest dose often 46.1 µM), for inactives: at the top dose growth rescue (activation), usual class: activators. TDP-43 expressing yeast growth rescue, BacTiter-Glo, 24 h. 410,000 tested, 1.8% active. AID 652104; note: % of control where 0% means no effect; nearly all actives have a fitted effect of over 50% in size
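Cell-based yeast growth screen: TDP-43 expression induced in galactose, inoculum OD600=0.02 after raffinose pregrowth to mid-log. Read-out BacTiter-Glo luminescence at 24 hr, 30 deg C; inhibition of toxicity seen as signal increase.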
Mito fusion act: inhibitors of mitochondrial division or activators of mitochondrial fusion. S. cerevisiae fusion-defective mutant growth rescue, CellTiterGlo 48 h. Potency, µM (highest dose often 46.1 µM), for the others: at the top dose growth rescue (activation), actives largely listed as activators. 320,000 tested, 0.23% active; note: % of control where 0% means no effect; nearly all actives have a fitted effect of over 45% in size
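Yeast fusion mutant, YPEG (non-fermentable carbon), compound, 48 h at 37C non-permissive; CellTiterGlo added, 10 min RT, luminescence read. Rescued growth = division inhibition.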
Starred values were filed as active, the others as inactive; i = inactive; ? = inconclusive; . = no result shown; ! = a repeat was not active. Calls come from the whole dose curve; as a rule, active = well fitted curve in the direction sought with a large enough effect; inconclusive = small, poorly fitted or top-dose-only effect, or another doubt; inactive = no such curve, though single readings can be large; an effect the other way counts as inactive or inconclusive. Potency is the fitted concentration of half-maximal effect.

SMILES	aSyn rescue	FUS yeast rescue	Abeta yeast res	TDP43 rescue	Mito fusion act
O=C(NCC1CCCO1)c1ccc(Cl)c(NS(=O)(=O)c2ccc(F)cc2)c1 (stereo not given)	-3%	i	i	5%	.
COc1cc(OC)cc(C(=O)NCCNc2nc3cc(C)cc(C)c3cc2C#N)c1	0%	i	i	7%	1%
CCCOc1ccc(CNC(=O)c2ccc3c(c2)N(Cc2ccccc2)CCS3)cc1	.	i	i	-9%	.
COc1ccccc1N1CCN(CCN(C(=O)C2CCCCC2)c2ccccn2)CC1	3%	i	i	15%	-37%
CC(CCc1ccccc1)NC(=O)Cn1c(=O)nc(-c2ccccc2)c2cc(Cl)ccc21 (stereo not given)	.	i	i	17%	.
COc1ccccc1NC(=O)COc1cccnc1[N+](=O)[O-]	9%	i	i	7.9µM*	.
CCCCCCN1C[C@H](n2cc(COC(=O)c3ccccc3)nn2)[C@@H](O)C[C@@H]1c1ccccc1	11%	i	i	30%	.
Cc1cccc2sc(N(Cc3cccnc3)C(=O)c3ccco3)nc12	.	i	i	18µM*	.
O=C(Nc1ccc2c(c1)OCCO2)C(c1cc2ccccc2o1)N1CCC(Cc2ccccc2)CC1 (stereo not given)	-14%	16µM*	i	12%	.
Cc1ccc(C(C)C)c(OCC(=O)Nc2cccc(NC(=O)c3ccco3)c2)c1	.	i	i	20µM*	.
COc1ccc(-n2ncc3c(NCC(C)C)ncnc32)cc1	1%	i	i	11µM*	21%
C#CCOc1c(Br)cc(/C=C2/C(=O)ON=C2C)cc1OCC	3%	i	?	16µM*	12%
Cc1cc(C)cc(NC(=O)c2ccc3c(c2)nnn3C2CCCC2)c1	.	i	i	-22%	.
COc1ccc(C(O)c2nc(-c3cccc(F)c3)cs2)cc1 (stereo not given)	?	i	i	14µM*	.
O=c1c(Cl)c(Nc2cccc(Cl)c2)cnn1-c1nc2ccccc2s1	4%	i	i	9%	?
CC(=O)Nc1ccc(C(=O)N2CCCCC2c2cc(C(=O)Nc3cccc4c3CCCC4)no2)cc1 (stereo not given)	16%	?	i	?	.
O=C(c1ccco1)N1CCN(C(=O)c2cc(-c3ccccc3)nc3ccccc23)CC1	-2%	i	i	-3%	1%
CCc1nc2sc3c(N4CCC(C)CC4)ncnc3c2c2c1CCCC2	.	i	i	-3%	.
C/C=C/C1=CC(=O)C[C@H](c2ccc3c(c2)OCO3)C1	8%	i	i	11µM*	-3%
CCCCCCCCn1cc(C(C)=O)c(=O)[nH]c1=O	6%	i	i	13µM*	10%
COc1cc(OC)c(NC(=O)C2=C(C)C(=O)OC23CCCCC3)cc1Cl	.	i	i	?	.
Cc1nnc(SCc2nc(N)nc(Nc3ccccc3)n2)s1	-1%	i	i	-4%	1%
CCOC(=O)c1c(C)[nH]c(C(=O)OCC(=O)Nc2cc(C)nn2-c2ccccc2)c1C	0%	i	i	16%	-6%
COC(=O)c1ccc2nc(-c3cccc(Cl)c3)c(Cc3ccccc3OC)n2c1	-1%	i	i	35µM*	.
CCCCNC(=O)C[C@@H]1C[C@@]2(C(=O)OC)CCCCC=C2N(CCc2ccc(OC)c(OC)c2)C1=O	-2%	i	i	-12%	.
SMILES	aSyn rescue	FUS yeast rescue	Abeta yeast res	TDP43 rescue	Mito fusion act
CCc1ccccc1N1CC(c2nc3ccccc3n2Cc2cccc(C)c2)CC1=O (stereo not given)	.	?	i	?	.
COc1ccc2c(c1)C1=NN(/C(C)=C/C(C)=O)C(c3ccc(F)cc3)C1CC2 (stereo not given)	7%	.	i	22µM*	9%
Cc1cccc(N2CCN(C(=O)COc3ccc4c(c3)CCC4)CC2C)c1 (stereo not given)	26%	?	i	35µM*	11%
CC(C)(C)C(=O)C1=C(O)C(=O)N(Cc2ccccc2)C1c1ccccc1Cl (stereo not given)	12%	i	i	13µM*	2%
Oc1ccc(N2CCN(c3ncnc4sc(-c5ccccc5)cc34)CC2)cc1	?	?	i	11µM*	1%
CC1=CC2=NC(=O)/C(=C\c3cccn3CCOc3cc(C)cc(C)c3)C(=N)N2O1	9%	i	i	?	20µM*
O=C(NCc1cccc(Cl)c1)c1ccc(-c2cccnc2)c2ccoc12	3%	i	i	35µM*	.
COc1ccc(C(=O)NCCSCc2cccc(Cl)c2)cc1OC	7%	i	i	20µM*	-1%
Clc1nnc(NC2CCCCC2)c(Cl)c1Cl	?	i	i	22µM*	.
Cc1ccc(-c2nnn(CC(=O)N(CC3CCCO3)C(C(=O)NC3CCCC3)c3ccc(O)cc3)n2)o1 (stereo not given)	-4%	28µM*	i	-8%	1%
CCC(=O)NC(c1cccs1)c1cc(Cl)c2cccnc2c1O (stereo not given)	17%	i	i	6%	1%
COCc1cccc(-c2csc(C(O)c3ccc(F)c(F)c3)n2)c1 (stereo not given)	?	i	i	20µM*	.
O=C(Nc1ccc(F)c(Cl)c1)C1CCCC1	-20%	i	i	-23%	.
NC(=O)C1(N2CCCCC2)CCN(S(=O)(=O)c2cc(Cl)sc2Cl)CC1	-1%	i	i	-4%	28µM*
CCOC(=O)CSc1nc2sc(C)c(C)c2c(=O)n1C	0%	i	i	11µM*	1%
O=C(CC(=O)c1c(F)cccc1Cl)c1ccccc1O	19%	i	i	-8%	-14%
COc1ccc(/C=C/c2nc(C#N)c(N3CCN(c4ccccc4)CC3)o2)cc1OC	.	i	i	-17%	.
COC(=O)c1ccc2nc(-c3ccc(C)cc3)c(Cc3ccc(C)cc3)n2c1	?	i	i	?	.
CCn1c(/C=C/N(C(C)=O)c2ccccc2)[n+](CC)c2ccc(Cl)cc21	3%	.	i	1%	-6%
COC(=O)[C@@]12CCCN1[C@H](c1ccc(-c3cccc(Cl)c3)c(OC)c1)[C@H]1C(=O)N(C)C(=O)[C@H]12	-1%	?	i	1%	18%
CCn1c(/C=C/c2ccc(O)cc2)nc2ccccc2c1=O	2%	i	i	18µM*	3%
COc1ccc(CNCc2ccccc2)cc1COc1ccc(NC(C)=O)cc1	0%	.	.	.	.
CCN(CC)CCCNC(=O)c1ccc2c(c1)NC(=O)C(CS(=O)(=O)Cc1ccc(F)cc1Cl)N2 (stereo not given)	.	25µM*	i	-1%	.
O=C(Nc1cccnc1)C1Cc2c(-c3ccccc3Oc3ccccc3)ccnc2O1 (stereo not given)	6%	i	i	28µM*	.
CCC(=O)N(Cc1ccco1)c1nc(-c2ccc(OC)cc2)cs1	5%	i	i	11%	-4%
